In PubChem BioAssay (NCI) one finds growth data, which are given here for 40 compounds.

Compounds without any hit were thinned out: in the full panel of roughly 83,000, 20% have a hit.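 Results are percent growth after 48 hours of single-concentration exposure. 100 means growth as in untreated cells, lower positive values show inhibition; negative values down to -100 show cell death.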 Active and inactive are the calls of the source.

The test system of this assay is UO-31 renal. Briefly: NCI-60 one-dose screen, 48 h (100 = growth as untreated, 0 = no growth, -100 = all killed). To be noted: 10 µM unless noted. As for the experimental part: Growth inhibition of the UO-31 human tumor cell line is measured as a screen for anti-cancer activity. Cells are grown in 96 well plates and exposed to the test compound for 48 hours. Compounds are tested at a single concentration, which is 10^-5 M for most compounds. The reported endpoint is percent growth (GI% or GIPRCNT), where numbers from 0 - 100% represent growth inhibition, and numbers from -100% - 0 represent cell death. For example, a value of 40 represents 60% growth inhibition. A value of 0 means no net growth occurred over the course of the experiment. A value of -40 indicates 40% of cells at the beginning of the experiment died by the end of the experiment. A value of -100 means all cells are dead at the end of the experiment.
NCI-60 Human Tumor Cell Lines Screen was performed using the standard one-dose NCI protocol, which is described in more detail at https://dtp.cancer.gov/discovery_development/nci-60/default.htm.
Compounds with GIPRCNT values below 10 were considered active. Activity score was based on GIPRCNT using the following formula: […]
Score is 0 for GIPRCNT values of 100 or above, 50 for GIPRCNT values of 0, and 100 for GIPRCNT values of -100.
For the compound `C[C@H]1[C@H](C)CC[C@]2(COC(=O)CCC(=O)O)CC[C@]3(C)C(=CC[C@@H]4[C@@]5(C)CCCNC(C)(C)[C@@H]5CC[C@]43C)[C@H]12`, the growth is 65.4% [100 µM] (inactive). As for `CCOC(=O)c1c[nH]c2cc(OCC3CC3)c(OCC3CC3)cc2c1=O`, the growth is 86.5% (inactive). On to `COc1cc2c(cc1OCCCN1CCN(CCCOc3cc4c(cc3OC)C(=O)N3C[C@H](F)C[C@H]3C=N4)CC1)N=C[C@@H]1C[C@@H](F)CN1C2=O`, for which the growth was 11.8% (inactive). For the compound `CC1=C/C(=C(\c2cc(C)c(O)c(C(=O)O)c2)c2c(Cl)cccc2Cl)C=C(C(=O)O)C1=O`, the growth was 67.8% (inactive). In the case of `CSc1nc(=S)c2nc(SC)n(-c3ccccc3)c2[nH]1`, the growth was 83.9% (inactive).

On to `Cc1cc(C)c(-c2cc(O)c(-c3c(C)cc(C)cc3C)cc2O)c(C)c1`, for which the growth was 62.1% (inactive). Consider `O=C(O)CC1CCCCC1c1ccccc1` (stereo not given), for which the growth was 75.2% (inactive).

With `CC(C)C1=NOC(=O)C1=Cc1cn(-c2ccco2)nc1-c1ccccc1`, the growth was 71.5% (inactive). For `O=C(Nc1ccc(F)cc1)c1ccccc1`, the growth is 94.3% (inactive).

As for `COc1cc2c(O)n(CCCN3CCOCC3)c3c4cnc5cccc(c(=O)c3c2cc1OC)c54`, the growth was 30.2% (inactive). Regarding `CC1Cc2c(Cl)ncnc2N(C)c2ccc(O)cc21` (stereo not given), the growth is 22.5% (inactive). Consider `COc1ccc2nc3c(cc2c1)C(=O)CC(C(F)(F)F)C3` (stereo not given), for which the growth was 46.6% (inactive).

Take `Cc1cc[n+](CCCCCCCCCC[n+]2ccc(C)cc2)cc1`: the growth was 99.8% (inactive). As for `O=C(COc1cccc(/C=C2\Oc3ccccc3C2=O)c1)c1ccc([N+](=O)[O-])cc1`, the growth is 81.2% (inactive).

As to `C[C@@H]1C[C@H]2C(=O)O[C@@H](C)[C@H](NC(=O)[C@H](Cc3cc(F)cc(F)c3)NC(=O)Nc3ccc(C4CC4)cc3F)C(=O)N3CCC[C@H]3C(=O)N3CCCC[C@H]3C(=O)N[C@@H](C)C(=O)N2C1`, the growth is 8.68% (active).

Take `CC(C)c1ccc(C(=O)Nc2nc3ccc(O)cc3s2)cc1`: the growth is 22.1% (inactive). With `Cn1cc(-c2noc(C(=O)c3cn(C)c4ncccc34)n2)c2ccccc21`, the growth is 75.9% (inactive). In the case of `CN(C)c1cc(NN=C(c2ccc(O)cc2)c2ccc(O)cc2)c([N+](=O)[O-])cc1[N+](=O)[O-]` it was 1.38% (active); in that of `CCN(CC)c1ccc2cc(C(Nc3ccc(C)cc3)c3nnnn3C(C)(C)C)c(=O)oc2c1` (stereo not given), 72.5% (inactive); in that of `C[C@@H](NC(=O)[C@@H](CC(=O)N1CCC(N2CCCCC2)CC1)N1C(=O)[C@@H](N2C(=O)OC[C@@H]2c2ccccc2)[C@H]1/C=C/c1cccc(Cl)c1)c1ccccc1`, 58.9% (inactive). Turning to `C#CCNC(=O)CC[C@@H](C)[C@H]1CC[C@H]2[C@@H]3CC[C@@H]4CC(=O)CC[C@]4(C)[C@H]3CC[C@]12C`, the growth is -92.6% [100 µM] (active). `C=C(C)[C@@H]1CC[C@]2(COCCCN)CC[C@]3(C)[C@H](CC[C@@H]4[C@@](C)(CCCNCCCN)[C@H](C(=C)C)CC[C@]43C)[C@@H]12`: the growth was -79.8% [100 µM] (active). For the compound `CN(C)C(=S)Sc1ccc([N+](=O)[O-])cc1[N+](=O)[O-]`, the growth was 16.7% (inactive). On to `CCN(CC)CCS(=O)(=O)CCNc1ccnc2cc(Cl)ccc12`, for which the growth is -25.6% (active).

As for `Cn1cc(-c2noc(-c3cn(C)c4ncccc34)n2)c2cc(Cl)ccc21`, the growth was 78.9% (inactive). As to `CCOC(=O)c1nn(C2CCCCO2)c2ccc(NC(=O)CSc3nc4ccccc4c(=O)[nH]3)cc12` (stereo not given), the growth is 79.6% (inactive). In the case of `OC(c1ccc(Cl)cc1)(c1ccc(Cl)cc1)C(O)(c1ccc(Cl)cc1)c1ccc(Cl)cc1`, the growth is 25.7% (inactive). With `COc1cc(-c2nc(SCCC(C)C)nc(Nc3ccccc3)c2C#N)cc(OC)c1OC`, the growth is 68.4% (inactive).

As to `COc1cc(C)cc2oc3oc(=O)c(-c4nc5ccccc5s4)cc3c(=O)c12`, the growth was 74.6% (inactive). In the case of `CCN(CC)CC(C)Nc1ccc(C)c2sc3ccccc3c(=O)c12` (stereo not given) it was 19.5% (inactive); in that of `CCN(CC)c1ccc(/C=C/c2ccc3cc(C)ccc3[n+]2CC)cc1`, 5.46% (active); in that of `Oc1cc(Nc2ccnc3cc(Cl)ccc23)c2ncccc2c1`, 44.4% (inactive). For `COc1ccc2c(c1)c(-c1noc(-c3cn(C)c4ncc(F)cc34)n1)cn2C`, the growth was 85.1% (inactive). In the case of `CCCCCCNC(=O)Nc1ncnc2c1ncn2-c1ccccc1`, the growth is 58.4% (inactive). As to `CCC(Br)(CC)C(=O)c1ccc(OCC(=O)O)c(Cl)c1Cl`, the growth is 92.1% (inactive). In the case of `O=C(Nc1cccc(C2=NCCN2)c1)c1cccc(C(=O)Nc2cccc(C3=NCCN3)c2)c1` it was 84.5% (inactive); in that of `COc1cc(-c2nc(SCCC(C)C)nc(Nc3ccc(S(N)(=O)=O)cc3)c2C#N)cc(OC)c1OC`, 14.7% (inactive); in that of `CC1(C)CC[C@]2(C(N)=O)CC[C@]3(C)C(=CC[C@@H]4[C@@]5(C)C/C(=C/c6cccnc6)C(=O)C(C)(C)[C@@H]5CC[C@]43C)[C@@H]2C1`, -95.1% [100 µM] (active).

Consider `Cc1nc(Cl)c2c(n1)N(C)c1ccc(Cl)cc1C(C)C2` (stereo not given), for which the growth is 70.9% (inactive). For the compound `c1nc(N2CCOCC2)c2[nH]ccc2n1`, the growth is 87.6% (inactive).
